High-throughput results as filed in PubChem BioAssay.
HCV inhibitor: qHTS Assay for Inhibitors of Hepatitis C Virus (HCV) | Huh7.5.1 HCVcc-Cre infection, luciferase reporter, 44 h | Potency, µM (titrated, usually from 41.8 µM), without a hit: at the top dose activity change, negative = inhibition, hits mostly inhibitors | 340,000 tested, 3.4% active; further: potency means the concentration at half of the fitted maximal effect
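Whole-lifecycle infectious HCVcc-Cre system; cells 1,000/well, compound then virus (~0.5 moi) added 4 h after plating, 44 h culture. Luciferase read 15 sec following 15 min substrate incubation, room temp.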
MARV entry inh: qHTS for inhibitors of binding or entry into cells for Marburg Virus; Marburg virus pseudotyped entry inhibition, cell reporter; Potency, µM (titrated, usually from 37.8 µM), without a hit: top-dose activity change, negative = inhibition, hits mostly inhibitors; 300,000 tested, 1.8% active; AID 540276, 2011; calls by dose curve; tested in HEK293 cells; further: potency means the concentration at half of the fitted maximal effect
HCMV inh: qHTS Assay for inhibitors of the human cytomegalovirus (HCMV) | HFF cells, HCMV-luciferase reporter, 72 h; stronger effect = lower value | activity change, negative = inhibition, % at 57.5 µM | 410,000 tested, 4.5% active | AID 1259415, 2018; in the data active means activity change below about -60%; inconclusive means no clear call, values can overlap the other calls; inactive means above about -39%
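HFF cells seeded 16 h at 37C, treated with compounds, infected with luciferase-reporter HCMV at MOI 1 PFU/cell; luciferase read at 72 h post infection, normalized to buffer-only and Salinomycin controls.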
LASV entry inh: qHTS for Inhibitors of binding or entry into cells for Lassa Virus; Lassa virus pseudotype entry inhibition, cell reporter; Potency, µM (series often up to 37.9 µM), for the others: at the top dose activity change, negative = inhibition, most hits filed as inhibitors; 300,000 tested, 1.2% active; AID 540256, 2011; calls by dose curve; tested in HEK293 cells; further: potency means the concentration at half of the fitted maximal effect; nearly all actives have a fitted effect of over 50% in size
Pf growth 48h: Primary qHTS for delayed death inhibitors of the malarial parasite plastid, 48 hour incubation | P. falciparum luciferase growth in erythrocytes, 48 h | Potency, µM (titrated, usually from 28.7 µM), without a hit: top-dose activity change, negative = inhibition, actives largely listed as inhibitors | 310,000 tested, 5.9% active; further: potency means the concentration at half of the fitted maximal effect
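Cell-based growth assay: transgenic P. falciparum expressing firefly luciferase, cultured in red cells within RPMI 1640 containing 0.5% w/v Albumax, 24 mM bicarbonate and gentamycin. A drop in luciferase activity indicates inhibition.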
Pf growth 96h: Primary qHTS for delayed death inhibitors of the malarial parasite plastid, 96 hour incubation; Potency, µM (top dose mostly 28.7 µM), for the others: top-dose activity change, negative = inhibition, usual class: inhibitors; 320,000 tested, 6.9% active; P. falciparum luciferase reporter growth, 96 h; further: potency means the concentration at half of the fitted maximal effect
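Plates of compound plus infected erythrocytes (2% hematocrit, 0.05% parasitemia final) incubate 96 hours, 37 C, 5% CO2. Detection reagent added; reduced luminescence from the parasites' luciferase reporter flags inhibition.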
Starred values were filed as active, the others as inactive; ? = inconclusive; / = not tested or not shown; [ ] = remark or other dose. This is a sample that favours compounds with a hit; in the whole collection about 14% have one here. Unless noted, the call rests on the fitted dose curve; in most records, active means well fitted inhibition curve with a large enough effect; inconclusive means small, poorly fitted or top-dose-only effect, or another doubt; inactive means no such curve, though single readings can be large or run the other way. On the % scale 0 is the no-effect control and ±100 the full control effect.

SMILES | HCV inhibitor | MARV entry inh | HCMV inh | LASV entry inh | Pf growth 48h | Pf growth 96h
c1ccc(Cn2c(CNc3nc4ccccc4n3CCN3CCCCC3)nc3ccccc32)cc1 | 11.2µM* | ? | -1.7 | ? | 4.65µM* | -20.0%
COc1ccccc1-c1cc(C(F)(F)F)nc(S(=O)(=O)CCCC(=O)Nc2ccc(F)c(Cl)c2)n1 | / | 24.5%[46.1 µM] | 10.2 | 3.7%[46.1 µM] | / | /
c1ccc(CC(Nc2ccccn2)c2ccccc2)cc1 (stereo not drawn) | 6.5% | ? | -35.0 | -13.3% | ? | 14.7µM*
O=C(Nc1ccccc1)N(Cc1c[nH]c2ccccc12)C1CCCCCC1 | / | 4.5%[46.1 µM] | 30.8 | -4.9%[46.1 µM] | / | /
CCCC(=O)N1CCN(Cc2nc3cc([N+](=O)[O-])ccc3n2C)CC1 | -25.9% | / | 55.5 | / | 8.3% | -28.1%
CCOC(=O)Cn1c(=O)n(CC2CCCO2)c2nc(-c3c(F)cccc3Cl)nc(C(N)=O)c21 (stereo not drawn) | / | / | 11.0 | -3.0%[46.1 µM] | / | /
CCOC(=O)[C@@H]1[C@H]2COc3cc(OC)ccc3[C@H]2N2C(=O)N(c3cccc(Cl)c3)C(=O)[C@@]12C | ? | / | / | / | 10.4µM* | ?
CC1=C(C(=O)N(C(C)C)C(C)C)CC(CC(=O)NCCN2CCOCC2)C(=O)N1Cc1ccccc1 (stereo not drawn) | / | / | -3.2 | / | / | /
CCOC(=O)C(=O)C1=C(N2CCOCC2)/C(=C\c2cccc([N+](=O)[O-])c2)CC1 | 24.5% | 21.0% | -71.9* | 16.1% | 22.2% | 66.6%
CN(C)c1ccc(-[n+]2c(-c3ccccc3)cc(-c3ccccc3)cc2-c2ccccc2)cc1 | 7.08µM* | ? | -98.9* | ? | ? | ?
COC(=O)Cn1cnc(C(=O)Nc2ccc(C)c(C)c2)n1 | -9.7% | / | -2.9 | / | / | /
CCOC(=O)c1sc(NC(=S)NC(=O)c2ccc(OC)cc2)nc1C | ? | 8.0% | -4.4 | -11.8% | 34.3% | 2.94µM*
COc1ccc(C(=O)NC(=S)Nc2nc(C)c(C(=O)N(C)C)s2)cc1 | 0.4% | 8.4% | 102.8 | 15.9% | 5.8% | /
CCCOc1ccc(Br)cc1/C=N/O | 10µM* | ? | 10.2 | -3.0% | 33.3% | 56.9%
Cc1ccc(S(=O)(=O)N2C[C@H]3C(=O)C[C@@H]4C(=O)N(c5ccccc5)C(=O)[C@@H]4[C@@H]3C[C@H]2c2cccs2)cc1 | / | / | 3.8 | / | / | /
CN(C)c1cc[n+](CC(=O)N2CCCc3ccccc32)cc1 | -2.2% | 0.0%[46.1 µM] | 4.6 | -0.2% | 5.22µM* | ?
O=C(CCS(=O)(=O)c1ccc(Br)cc1)NCc1ccc(F)cc1 | 16.9% | / | 2.9 | / | 40.7% | 10.4µM*
O=C(O)COc1ccc(Br)cc1/C=N/O | 16.9% | 14.5% | -20.1 | 3.9% | ? | 2.3%
CNC(=O)c1cc(C(=O)c2ccc(Cl)cc2)c[nH]1 | 15.0% | 21.0%[46.1 µM] | 84.6 | 10.5%[46.1 µM] | / | 25.5%
COc1ccc(N2CCN(C(=O)C(CC(C)C)NS(=O)(=O)c3ccc4nc(C)sc4c3)CC2)cc1 (stereo not drawn) | / | -4.2%[46.1 µM] | -12.6 | -13.1%[46.1 µM] | / | /
CC(=O)Nc1scc(-c2ccccc2)[n+]1-c1ccc(C)cc1 | ? | -15.3%[46.1 µM] | 34.6 | 13.1%[46.1 µM] | 5.6% | 49.9%
CCC(=O)Nc1nnc(CSCc2ccccc2)s1 | -1.2% | 10.5% | 24.4 | 1.7% | -2.3% | 11.3%
COc1ccc(NC(=O)c2cccn(Cc3ccc(Cl)cc3)c2=O)c(OC)c1 | / | / | -69.6* | ? | / | /
CN(CC(=O)NC1CC1)S(=O)(=O)c1ccc(Br)cc1 | / | 1.7% | -25.4 | -4.6% | 8.28µM* | 5.7%
CCC(=O)Oc1c(Sc2ccc(Cl)cc2)c(C)nn1C(C)(C)C | / | -1.3%[46.1 µM] | 3.0 | -11.1%[46.1 µM] | / | /
SMILES | HCV inhibitor | MARV entry inh | HCMV inh | LASV entry inh | Pf growth 48h | Pf growth 96h
Cc1cccc(N(C(=O)c2snc(C(N)=O)c2N)C(C(=O)NC2CCCC2)c2ccc(C)o2)c1 (stereo not drawn) | ? | ? | -21.3 | ? | 8.28µM* | 27.9%
O=C1NC[C@@H](Cc2ccc(O)cc2)N(CCc2cc(C(F)(F)F)cc(C(F)(F)F)c2)C1=O | / | / | 24.0 | / | / | /
CCOC(=O)[C@H]1[C@H]2COc3ccc(Br)cc3[C@@H]2N2C(=O)CN(CC3CCCO3)C(=O)[C@@]12C (stereo partly drawn) | 8.5% | / | 22.6 | / | ? | ?
C#CC[N+](C)(C)CCCCCCCCCC | ? | -16.6% | -98.1* | -29.1% | 0.928µM* | ?
Cc1cccc(NC(=O)C2Cc3ccccc3CN2C(=O)OCc2ccccc2)c1C (stereo not drawn) | -18.7% | -19.8% | -32.0 | -18.4% | ? | -8.7%
O=C(NCC1CCS(=O)(=O)C1)Oc1ccccc1 (stereo not drawn) | 0.6% | -1.0% | -95.4* | 15.6% | 10.0% | -27.1%
COc1ccc(C(CCN2CCOCC2)c2c(O)cc(OC)cc2OC)cc1 (stereo not drawn) | 3.3% | / | 21.1 | / | 3.7µM* | 3.29µM*
COc1ccc(C(C(=O)NCC2CCCO2)N(C(=O)c2snc(C(N)=O)c2N)c2ccc(C)cc2)cc1OC (stereo not drawn) | -13.7% | -3.9%[46.1 µM] | -27.6 | / | 10.4µM* | 13.1µM*
Nc1c(Br)cc(Br)c2c1-c1ccc([N+](=O)[O-])cc1C2 | ? | 6.4% | -80.4* | 16.7% | / | /
CCOC(=O)CSc1nc2c(sc3ccccc32)c(=O)n1Cc1ccc(OC)cc1 | / | / | 11.7 | 8.0%[46.1 µM] | / | /
CCOC(=O)c1c(NC(=O)CSc2nnc(-c3c[nH]c4ccccc34)n2CCOC)sc2c1CCCCC2 | 6.31µM* | ? | -66.7* | 23.1µM* | ? | 9.28µM*
COc1ccc(/C=N/Nc2nc(NCc3ccco3)nc(Nc3ccc(OC)cc3)n2)cc1 | ? | -10.0% | ? | 1.1% | 14.7µM* | ?
CC1=NN(c2ccccc2)C(=O)C1C=Nc1ccccc1O (stereo not drawn) | ? | ? | 0.0 | ? | 5.22µM* | ?
c1ccc2c(N3CCNCC3)cccc2c1 | ? | 11.2µM* | 15.7 | -9.3% | / | /
CCC(C)C(=O)C(=O)N1CCC(n2nccc2NC(=O)CCOc2ccccc2)CC1 (stereo not drawn) | / | / | -10.1 | / | / | /
Cc1ccc(C(C)C)c(OCC(=O)N2CCN(Cc3nc4cc([N+](=O)[O-])ccc4n3C)CC2)c1 | 3.5% | -10.1% | 36.5 | -3.5% | -7.3% | 11.7µM*
O=C1CC[C@@H](S(=O)(=O)c2ccccc2)[C@H](c2ccccc2)N1Cc1ccccc1 | / | / | -14.6 | / | / | /
CCOc1ccc(NC(=O)N2CCC(n3nnc4ccccc43)CC2)cc1 | -12.3% | -2.4%[46.1 µM] | -28.1 | -4.6%[46.1 µM] | ? | 6.3%
COc1ccccc1C(=O)Nc1ccc(S(=O)(=O)N2CCCC2)cc1 | -3.6% | 2.2% | -8.7 | -2.5% | -26.7% | 81.8%
CCCC(=O)NC(=S)Nc1cccc2c(O)cccc12 | -6.8% | -0.1%[46.1 µM] | -99.3* | 0.6%[46.1 µM] | -27.5%[5.75 µM] | 14.4%
CN1CCN(CC(O)c2ccccc2)CC1 (stereo not drawn) | / | -6.2% | / | / | 9.1% | 35.1%
CC(C)OCCCNC(=O)CCCN1C(=O)CCn2nc(-c3cccn3C)cc21 | / | / | 10.2 | -2.1%[46.1 µM] | / | /
Cc1ccc2c(CNCc3ccc(C)o3)c(C(=O)O)n(Cc3ccc(F)cc3)c2c1 | / | / | -32.6 | -21.2%[46.1 µM] | / | /
